# Test results taken from the supplement of paper PMC10037445.
# The full ranking holds about 2,900 compounds; the median of “NF-kB SEAP reporter activity, fold change vs agonist alone” is about 0.99, and the highest 2% start at about 2.6. Only a selection was taken, and the highest values are over-represented in it overall.
# Legend:
# RAW-Dual [1] = experiment: NF-kB SEAP reporter activity, fold change vs agonist alone; cytotoxicity flag (confluency mask): not cytotoxic; higher = enhanced NF-kB activity
# In short: (§1)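 Supernatant from RAW-Dual macrophages was read after 20 hours for IRF by QuantiLuc luminescence and for NF-κB by QuantiBlue absorbance at 620 nm. The cells (50,000 cells/well in DMEM, 384-well plates, 37 °C, 5% CO2) had received 50 nL of library stock by pin tool and, 1 h later, a PRR agonist. Reporter activity is expressed relative to agonist-alone wells as fold change, and wells were flagged cytotoxic if IncuCyte confluency was under 70% of agonist controls in both mask sets.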
# RAW-Dual [2] = experiment: NF-kB SEAP reporter activity, fold change vs agonist alone; higher = enhanced NF-kB activity; conditions: library stock concentration (final ~1000-fold dilution): 10 mM
# In short: as §1
# RAW-Dual [3] = experiment: NF-kB SEAP reporter activity, fold change vs agonist alone; cytotoxicity flag (confluency mask): cytotoxic (confluency <70% of control); higher = enhanced NF-kB activity
# In short: as §1
# [4] = agonist: ODN 1826 (TLR9) 0.5 ug/mL
# [5] = agonist: Pam2CSK4 (TLR2/6) 0.1 ug/mL
# [6] = agonist: Pam3CSK4 (TLR2/1) 0.1 ug/mL
# [7] = cytotoxicity flag (confluency mask): not cytotoxic, agonist: Imiquimod (TLR7) […]
# [8] = cytotoxicity flag (confluency mask): not cytotoxic, agonist: MPLA (TLR4) […]
smiles,measurement,setting,value
CCCCCCCCCCCCCCCC(=O)OC1C(SC)OC(C(NC(=O)C2CC(CCC)CN2C)C(C)Cl)C(O)C1O.Cl (stereo not given) (library stock concentration (final ~1000-fold dilution): 10 mM),NF-kB SEAP reporter activity,RAW-Dual [1]; agonist: LPS (TLR4) 0.1 ug/mL,0.968
same,NF-kB SEAP reporter activity,RAW-Dual [1]; [4],1.08
same,NF-kB SEAP reporter activity,RAW-Dual [1]; [5],0.877
same,NF-kB SEAP reporter activity,RAW-Dual [1]; [6],0.713
CCCCCCCCCCCCCCCC(=O)OC1C(SC)OC(C(NC(=O)C2CC(CCC)CN2C)C(C)Cl)C(O)C1O.Cl (stereo not given),NF-kB SEAP reporter activity,RAW-Dual [2]; [7],1.2
same,NF-kB SEAP reporter activity,RAW-Dual [2]; [8],0.983
Cc1n[nH]c2ncc(C(=O)N3CCCC3c3ccc(Cl)cc3)cc12 (stereo not given) (library stock concentration (final ~1000-fold dilution): 10 mM),NF-kB SEAP reporter activity,RAW-Dual [1]; agonist: LPS (TLR4) 0.1 ug/mL,2.51
same,NF-kB SEAP reporter activity,RAW-Dual [1]; [4],2.07
same,NF-kB SEAP reporter activity,RAW-Dual [1]; [5],1.61
same,NF-kB SEAP reporter activity,RAW-Dual [1]; [6],2.59
COC(=O)NC(C(=O)N1CCCC1c1ncc(-c2ccc(-c3ccc(-c4cnc(C5CCCN5C(=O)C(NC(=O)OC)C(C)C)[nH]4)cc3)cc2)[nH]1)C(C)C (stereo not given) (library stock concentration (final ~1000-fold dilution): 10 mM),NF-kB SEAP reporter activity,RAW-Dual [1]; agonist: LPS (TLR4) 0.1 ug/mL,1.88
same,NF-kB SEAP reporter activity,RAW-Dual [1]; [4],0.935
same,NF-kB SEAP reporter activity,RAW-Dual [1]; [5],0.867
same,NF-kB SEAP reporter activity,RAW-Dual [1]; [6],0.8
COC(=O)NC(C(=O)N1CCCC1c1ncc(-c2ccc(-c3ccc(-c4cnc(C5CCCN5C(=O)C(NC(=O)OC)C(C)C)[nH]4)cc3)cc2)[nH]1)C(C)C (stereo not given),NF-kB SEAP reporter activity,RAW-Dual [2]; [7],1.24
same,NF-kB SEAP reporter activity,RAW-Dual [2]; [8],1.31
Cc1n[nH]c2ncc(C(=O)N3CCCC3c3ccc(Cl)cc3)cc12 (stereo not given),NF-kB SEAP reporter activity,RAW-Dual [2]; [7],1.44
same,NF-kB SEAP reporter activity,RAW-Dual [2]; [8],1.77
Cn1ncc(Cl)c1-c1cc(C(=O)NC(CN)Cc2cccc(F)c2)sc1Cl (stereo not given),NF-kB SEAP reporter activity,RAW-Dual [2]; [7],1.39
same,NF-kB SEAP reporter activity,RAW-Dual [2]; [8],1.77
Cn1ncc(Cl)c1-c1cc(C(=O)NC(CN)Cc2cccc(F)c2)sc1Cl (stereo not given) (library stock concentration (final ~1000-fold dilution): 10 mM),NF-kB SEAP reporter activity,RAW-Dual [1]; agonist: LPS (TLR4) 0.1 ug/mL,1.53
same,NF-kB SEAP reporter activity,RAW-Dual [1]; [4],1.27
same,NF-kB SEAP reporter activity,RAW-Dual [1]; [5],1
same,NF-kB SEAP reporter activity,RAW-Dual [1]; [6],1.15
CCCC(NC(=O)C1C2CCCC2CN1C(=O)C(NC(=O)C(NC(=O)c1cnccn1)C1CCCCC1)C(C)(C)C)C(=O)C(=O)NC1CC1 (stereo not given),NF-kB SEAP reporter activity,RAW-Dual [2]; [7],0.65
same,NF-kB SEAP reporter activity,RAW-Dual [2]; [8],1.02
CCCC(NC(=O)C1C2CCCC2CN1C(=O)C(NC(=O)C(NC(=O)c1cnccn1)C1CCCCC1)C(C)(C)C)C(=O)C(=O)NC1CC1 (stereo not given) (library stock concentration (final ~1000-fold dilution): 10 mM),NF-kB SEAP reporter activity,RAW-Dual [1]; agonist: LPS (TLR4) 0.1 ug/mL,1.3
same,NF-kB SEAP reporter activity,RAW-Dual [1]; [4],0.887
same,NF-kB SEAP reporter activity,RAW-Dual [1]; [5],0.68
same,NF-kB SEAP reporter activity,RAW-Dual [1]; [6],0.601
Nc1nc(F)nc2c1ncn2C1OC(CO)C(O)C1O (stereo not given),NF-kB SEAP reporter activity,RAW-Dual [2]; [7],0.92
same,NF-kB SEAP reporter activity,RAW-Dual [2]; [8],0.844
Nc1nc(F)nc2c1ncn2C1OC(CO)C(O)C1O (stereo not given) (library stock concentration (final ~1000-fold dilution): 10 mM),NF-kB SEAP reporter activity,RAW-Dual [1]; agonist: LPS (TLR4) 0.1 ug/mL,1.1
same,NF-kB SEAP reporter activity,RAW-Dual [1]; [4],1.03
same,NF-kB SEAP reporter activity,RAW-Dual [1]; [5],1.06
same,NF-kB SEAP reporter activity,RAW-Dual [1]; [6],1.22
CC(C)CC(NC(=O)C(CCc1ccccc1)NC(=O)CN1CCOCC1)C(=O)NC(Cc1ccccc1)C(=O)NC(CC(C)C)C(=O)C1(C)CO1 (stereo not given) (library stock concentration (final ~1000-fold dilution): 10 mM),NF-kB SEAP reporter activity,RAW-Dual [1]; agonist: LPS (TLR4) 0.1 ug/mL,0.318
same,NF-kB SEAP reporter activity,RAW-Dual [1]; [4],1.18
same,NF-kB SEAP reporter activity,RAW-Dual [1]; [5],0.683
same,NF-kB SEAP reporter activity,RAW-Dual [1]; [6],0.456
CC(C)CC(NC(=O)C(CCc1ccccc1)NC(=O)CN1CCOCC1)C(=O)NC(Cc1ccccc1)C(=O)NC(CC(C)C)C(=O)C1(C)CO1 (stereo not given),NF-kB SEAP reporter activity,RAW-Dual [2]; [7],2.33
same,NF-kB SEAP reporter activity,RAW-Dual [2]; [8],0.832
CCc1c(N(CC)C2CCOCC2)cc2oc(C3CCN(C(C)C)CC3)cc2c1C(=O)NCc1c(C)cc(C)[nH]c1=O,NF-kB SEAP reporter activity,RAW-Dual [2]; [7],1.34
same,NF-kB SEAP reporter activity,RAW-Dual [2]; [8],1.04
CCc1c(N(CC)C2CCOCC2)cc2oc(C3CCN(C(C)C)CC3)cc2c1C(=O)NCc1c(C)cc(C)[nH]c1=O (library stock concentration (final ~1000-fold dilution): 10 mM),NF-kB SEAP reporter activity,RAW-Dual [1]; agonist: LPS (TLR4) 0.1 ug/mL,1.13
same,NF-kB SEAP reporter activity,RAW-Dual [1]; [4],0.983
same,NF-kB SEAP reporter activity,RAW-Dual [1]; [5],1.04
same,NF-kB SEAP reporter activity,RAW-Dual [1]; [6],0.941
COCC(NC(=O)c1cnc(C)s1)C(=O)NC(COC)C(=O)NC(Cc1ccccc1)C(=O)C1(C)CO1 (stereo not given),NF-kB SEAP reporter activity,RAW-Dual [2]; [7],2.34
same,NF-kB SEAP reporter activity,RAW-Dual [2]; [8],1.21
COCC(NC(=O)c1cnc(C)s1)C(=O)NC(COC)C(=O)NC(Cc1ccccc1)C(=O)C1(C)CO1 (stereo not given) (library stock concentration (final ~1000-fold dilution): 10 mM),NF-kB SEAP reporter activity,RAW-Dual [1]; agonist: LPS (TLR4) 0.1 ug/mL,0.377
same,NF-kB SEAP reporter activity,RAW-Dual [1]; [4],1.25
same,NF-kB SEAP reporter activity,RAW-Dual [1]; [5],0.279
same,NF-kB SEAP reporter activity,RAW-Dual [1]; [6],0.692
Cc1nc(N)sc1-c1ccnc(Nc2ccc(N3CCOCC3)cc2)n1,NF-kB SEAP reporter activity,RAW-Dual [2]; [7],0.996
same,NF-kB SEAP reporter activity,RAW-Dual [2]; [8],1.39
CC(C)(O)CNc1ncc(-c2ccnc(Nc3ccncc3)n2)c(CC2CC2)n1,NF-kB SEAP reporter activity,RAW-Dual [2]; [7],0.914
same,NF-kB SEAP reporter activity,RAW-Dual [2]; [8],2.18
CC(C)(O)CNc1ncc(-c2ccnc(Nc3ccnc(Cl)c3)n2)c(CC2CC2)n1 (library stock concentration (final ~1000-fold dilution): 10 mM),NF-kB SEAP reporter activity,RAW-Dual [1]; agonist: LPS (TLR4) 0.1 ug/mL,5.81
same,NF-kB SEAP reporter activity,RAW-Dual [1]; [4],0.935
same,NF-kB SEAP reporter activity,RAW-Dual [1]; [5],1.41
same,NF-kB SEAP reporter activity,RAW-Dual [1]; [6],1.8
COc1cc(N2CCN(C)CC2)ccc1Nc1nccc(-c2cn(C)c3cnccc23)n1,NF-kB SEAP reporter activity,RAW-Dual [2]; [7],0.285
same,NF-kB SEAP reporter activity,RAW-Dual [2]; [8],1.58
Nc1ncc(-c2ccnc(Nc3ccncc3)n2)c(CC2CC2)n1 (library stock concentration (final ~1000-fold dilution): 10 mM),NF-kB SEAP reporter activity,RAW-Dual [3]; agonist: LPS (TLR4) 0.1 ug/mL,4.89
same,NF-kB SEAP reporter activity,RAW-Dual [3]; [4],0.424
same,NF-kB SEAP reporter activity,RAW-Dual [3]; [5],0.975
same,NF-kB SEAP reporter activity,RAW-Dual [3]; [6],1.51
Nc1ncc(-c2ccnc(Nc3ccncc3)n2)c(CC2CC2)n1,NF-kB SEAP reporter activity,"RAW-Dual [2]; cytotoxicity flag (confluency mask): cytotoxic (confluency <70% of control), agonist: Imiquimod (TLR7) […]",0.641
same,NF-kB SEAP reporter activity,"RAW-Dual [2]; cytotoxicity flag (confluency mask): cytotoxic (confluency <70% of control), agonist: MPLA (TLR4) […]",2.13
CC(C)(O)CNc1nc(Nc2ccnc(C(F)(F)F)c2)nc(-c2cccc(C(F)(F)F)n2)n1 (library stock concentration (final ~1000-fold dilution): 10 mM),NF-kB SEAP reporter activity,RAW-Dual [1]; agonist: LPS (TLR4) 0.1 ug/mL,1.51
same,NF-kB SEAP reporter activity,RAW-Dual [1]; [4],1.61
same,NF-kB SEAP reporter activity,RAW-Dual [1]; [5],1.09
same,NF-kB SEAP reporter activity,RAW-Dual [1]; [6],1.59
CC(C)(O)CNc1nc(Nc2ccnc(C(F)(F)F)c2)nc(-c2cccc(C(F)(F)F)n2)n1,NF-kB SEAP reporter activity,RAW-Dual [2]; [7],1.19
same,NF-kB SEAP reporter activity,RAW-Dual [2]; [8],1.28
CC(C)(O)CNc1ncc(-c2ccnc(Nc3ccncc3)n2)c(CC2CC2)n1 (library stock concentration (final ~1000-fold dilution): 10 mM),NF-kB SEAP reporter activity,RAW-Dual [1]; agonist: LPS (TLR4) 0.1 ug/mL,4.13
same,NF-kB SEAP reporter activity,RAW-Dual [1]; [4],0.366
same,NF-kB SEAP reporter activity,RAW-Dual [1]; [5],0.814
same,NF-kB SEAP reporter activity,RAW-Dual [1]; [6],1.66
COc1cc(N2CCN(C)CC2)ccc1Nc1nccc(-c2cn(C)c3cnccc23)n1 (library stock concentration (final ~1000-fold dilution): 10 mM),NF-kB SEAP reporter activity,RAW-Dual [1]; agonist: LPS (TLR4) 0.1 ug/mL,1.02
same,NF-kB SEAP reporter activity,RAW-Dual [1]; [4],0.192
same,NF-kB SEAP reporter activity,RAW-Dual [1]; [5],1.14
same,NF-kB SEAP reporter activity,RAW-Dual [1]; [6],1.44
Cc1nc(N)sc1-c1ccnc(Nc2ccc(N3CCOCC3)cc2)n1 (library stock concentration (final ~1000-fold dilution): 10 mM),NF-kB SEAP reporter activity,RAW-Dual [1]; agonist: LPS (TLR4) 0.1 ug/mL,0.713
same,NF-kB SEAP reporter activity,RAW-Dual [1]; [4],0.256
same,NF-kB SEAP reporter activity,RAW-Dual [1]; [5],0.401
same,NF-kB SEAP reporter activity,RAW-Dual [1]; [6],0.522
CC(C)(O)CNc1ncc(-c2ccnc(Nc3ccnc(Cl)c3)n2)c(CC2CC2)n1,NF-kB SEAP reporter activity,RAW-Dual [2]; [7],0.784
same,NF-kB SEAP reporter activity,RAW-Dual [2]; [8],2.07
